In PubChem BioAssay AID1508619 (National Center for Advancing Translational Sciences (NCATS), 2020):
Results filed as inconclusive are left out. Where a call stands in place of a potency, no number is given. Active and inactive are the calls of the source. Calls come from the whole dose curve; as a rule, active = well fitted inhibition curve with a large enough effect; inconclusive = small, poorly fitted or top-dose-only effect; inactive = no such curve, though single readings can be large or run the other way.

Test: Counterscreen qHTS for Identification of Calcium Integrin Binding Protein 1 (CIB1) Competitor
Details: series mostly up to 114 µM
How it was run: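 Compounds (final up to 114 uM) preincubated 15 min at room temperature with 1 uM CIB1-GST in calcium-containing HEPES pH 7.4 buffer; 100 nM scrambled FITC peptide added, and fluorescence polarization (480/540) measured after another 15 min.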
Potency is the fitted concentration of half-maximal effect.

**Q.** With CSc1cc2c(s1)c1cnn(Cc3cccc(N)c3)c(=O)c1n2C as the compound, how does the Potency read?
**A.** The Potency was “inactive”.

**Q.** For CC(OC(=O)c1ccc(S(C)(=O)=O)c([N+](=O)[O-])c1)C(=O)NC1C2CC3CC(C2)CC1C3 (stereo not drawn), which Potency is on record?
**A.** Its Potency is “inactive”.

**Q.** For N#Cc1ccc(NS(=O)(=O)c2ccc(NC(=O)Cc3ccc(Cl)c(Cl)c3)cc2)cc1, which Potency is on record?
**A.** The Potency was “inactive”.

**Q.** For Cc1ccc(Cl)cc1NC(=O)c1nc[nH]c1C(=O)Nc1nc2ccccc2[nH]1, which Potency is on record?
**A.** Its Potency is “inactive”.

**Q.** With CC(C)(O)CCc1ccc(OCc2cc(-c3cccc(OC(F)F)c3)c3ncccc3c2)cc1 as the compound, how does the Potency read?
**A.** The Potency was “inactive”.

**Q.** For O=S(=O)(Nc1nccs1)c1ccc(NCc2cc(Cl)ccc2O)cc1, which Potency is on record?
**A.** The Potency was “inactive”.

**Q.** For CCOc1ccc(CCNC(C)=O)cc1OCC, which Potency is on record?
**A.** The Potency was “inactive”.

**Q.** Which Potency does the source give for COC(=O)c1ccc(O)c2ncc(-c3ccc(C(=O)N4CCNCC4)cc3)cc12 here?
**A.** The Potency was “inactive”.

**Q.** With CCCC(=O)c1cc(O)c(O)cc1O as the compound, how does the Potency read?
**A.** The Potency was 31.6 µM (active).

**Q.** With Cn1cc(-c2[nH]c3cc(NC(=O)[C@H](N)C4CCCCC4)cc4c3c2C=NNC4=O)cn1 as the compound, how does the Potency read?
**A.** The Potency was 79.4 µM (active).

**Q.** For Cc1nc(C(=O)NCC(=O)O)c(O)c2ccc(Oc3ccccc3)cc12, which Potency is on record?
**A.** Its Potency is “inactive”.

**Q.** For CCc1ccc(C=C2SC(=S)NC2=O)cc1, which Potency is on record?
**A.** The Potency was “inactive”.

**Q.** With C[C@H]1COC2=C1C(=O)C(=O)c1c2ccc2c1CCCC2(C)C as the compound, how does the Potency read?
**A.** Its Potency is “inactive”.

**Q.** With Cc1ccc(OCCn2c(CCNC(=O)c3ccsc3)nc3ccccc32)cc1 as the compound, how does the Potency read?
**A.** The Potency was “inactive”.

**Q.** Which Potency does the source give for Cc1cc2c(C(C)C)c(O)c(O)c(C=O)c2c(O)c1-c1c(C)cc2c(C(C)C)c(O)c(O)c(C=O)c2c1O here?
**A.** The Potency was “inactive”.

**Q.** Which Potency does the source give for Cc1cc2nc3ccc(=[N+](C)C)cc-3sc2cc1N here?
**A.** The Potency was 44.7 µM (active).

**Q.** Which Potency does the source give for O=C(O)c1c(Cl)c(Cl)c(Cl)c(Cl)c1-c1c2cc(I)c(=O)c(I)c-2oc2c(I)c(O)c(I)cc12 here?
**A.** The Potency was “inactive”.

**Q.** Which Potency does the source give for CCCC1CCN(C(=O)COC(=O)c2ccc(S(C)(=O)=O)c([N+](=O)[O-])c2)CC1 here?
**A.** The Potency was “inactive”.

**Q.** Which Potency does the source give for C=CCNc1oc(-c2ccc(-c3ccccc3)cc2)nc1C#N here?
**A.** Its Potency is “inactive”.

**Q.** Which Potency does the source give for O=C1c2ccccc2C(=O)c2c1ccc(O)c2O here?
**A.** Its Potency is 22.4 µM (active).

**Q.** For CC(C)(C)OC(=O)CC(=O)NNC(=O)c1nc2ccccc2[nH]1, which Potency is on record?
**A.** Its Potency is “inactive”.

**Q.** For COc1ccc(C(=O)Nc2nc(-c3ccccc3)cs2)c(NS(=O)(=O)c2ccc(C)cc2)c1, which Potency is on record?
**A.** Its Potency is “inactive”.

**Q.** For O=[S+]([O-])(NCc1nccs1)c1ccc(Nc2nc(-c3ccccc3)cs2)cc1, which Potency is on record?
**A.** Its Potency is 50.1 µM (active).

**Q.** For CS(=O)(=O)c1ccc(C(=O)OCC(=O)N2CCC(Cc3ccccc3)CC2)cc1[N+](=O)[O-], which Potency is on record?
**A.** The Potency was “inactive”.

**Q.** For CN(C)c1cnc2c(O)cccc2c1, which Potency is on record?
**A.** The Potency was “inactive”.

**Q.** Which Potency does the source give for Fc1ccc(NC(=S)Nc2nnc(-c3ccncc3)s2)cc1C(F)(F)F here?
**A.** The Potency was “inactive”.

**Q.** With OCCOCCN1CCN(C(c2ccccc2)c2ccc(Cl)cc2)CC1 (stereo not drawn) as the compound, how does the Potency read?
**A.** Its Potency is “inactive”.

**Q.** For Cc1ccc(S(=O)(=O)Nc2cc3c(cc2C(=O)Nc2nc(-c4ccccc4)cs2)OCO3)cc1, which Potency is on record?
**A.** Its Potency is “inactive”.

**Q.** With O=[N+]([O-])c1ccc(O)c2ncccc12 as the compound, how does the Potency read?
**A.** The Potency was “inactive”.

**Q.** With C=C(CC)C(=O)c1ccc(OCC(=O)O)c(Cl)c1Cl as the compound, how does the Potency read?
**A.** Its Potency is “inactive”.

**Q.** With C/C(=C\c1ccc2c(c1)OCO2)C1Nc2cccc3cccc(c23)N1 as the compound, how does the Potency read?
**A.** The Potency was 12.6 µM (active).

**Q.** With O=C(Nc1ccc(S(=O)(=O)N2CCOCC2)cc1)c1cc(Cl)ccc1NS(=O)(=O)c1ccc(Cl)s1 as the compound, how does the Potency read?
**A.** Its Potency is “inactive”.

**Q.** With COc1ccc2c(=O)n3nc(Nc4cccc(N5CCN(C)CC5)c4)sc3nc2c1 as the compound, how does the Potency read?
**A.** The Potency was “inactive”.
